Assay results: PubChem BioAssay AID1851 (National Center for Advancing Translational Sciences (NCATS), 2009)
Among all 16,000 compounds or so, about 5,800 (36%) were called active. Not shown: some 23% with an inconclusive outcome. Calls follow the shape of the dose curve; as a rule, active = well fitted curve in the direction sought with a large enough effect; inconclusive = small, poorly fitted or top-dose-only effect, or effect the other way; inactive = no such curve, though single readings can be large or run the other way. The list shows a part of the results.

The molecules below were run against Cytochrome P450 2C19 (Homo sapiens) (UniProt P33261) (assay: Cytochrome panel assay with activity outcomes). Conditions: recombinant CYP, pro-luciferin dealkylation, luminescence, p450-cyp2c19; series mostly up to 57.1 µM.
% is scaled to controls: 0 for no effect and ±100 for the full control effect.

Sequence of Cytochrome P450 2C19 (Homo sapiens) (P33261 whole entry, looked up): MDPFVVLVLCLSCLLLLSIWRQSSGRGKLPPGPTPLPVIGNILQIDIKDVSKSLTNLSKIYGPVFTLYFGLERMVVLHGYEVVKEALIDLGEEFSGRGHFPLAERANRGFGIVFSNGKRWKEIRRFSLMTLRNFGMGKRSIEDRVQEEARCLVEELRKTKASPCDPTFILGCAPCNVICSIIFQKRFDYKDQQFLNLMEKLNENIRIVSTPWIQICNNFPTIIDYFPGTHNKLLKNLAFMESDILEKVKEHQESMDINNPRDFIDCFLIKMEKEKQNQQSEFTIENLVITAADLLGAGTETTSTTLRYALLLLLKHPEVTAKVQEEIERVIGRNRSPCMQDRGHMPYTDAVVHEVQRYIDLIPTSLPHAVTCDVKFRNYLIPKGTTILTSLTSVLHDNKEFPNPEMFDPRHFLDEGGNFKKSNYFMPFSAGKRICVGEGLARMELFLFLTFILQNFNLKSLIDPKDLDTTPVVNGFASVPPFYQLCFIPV

Compound	AC50	activity, negative = inhibition
CC(C)(C)c1ccc(C(=O)c2c[nH]c(C(=O)NCCCn3ccnc3)c2)cc1	0.1 µM (active)	
O=C(O)[C@@H]1CCCN1		19.4% [at 11.4 µM] (inactive)
O=C(Cn1c(-c2cscn2)nc2ccccc21)Nc1cc(F)ccc1F	3.16 µM (active)	
CCC(=O)Nc1cccc(C(=O)/C=C/c2ccccc2)c1	5.62 µM (active)	
O=S(=O)(C=C(c1ccccc1)c1ccccc1)c1ccccc1	2.82 µM (active)	
COc1cccc([C@@H]2Oc3ccc(OC)cc3/C(=N/O[C@@H](C)c3cc(-c4c(C)cc(C)cc4C)no3)[C@@H]2O)c1	1.58 µM (active)	
O=C(NNC(=S)NC(=O)c1cccnc1)c1ccccc1	inactive	
COc1ccc(C(=O)N2CCC3(CCN(C(=O)Nc4cccc(F)c4)CC3)CC2)cc1	inactive	
CCOc1c(OC(C)=O)ccc(/C=C2\N=C(SCC)SC2=O)c1[N+](=O)[O-]	2.82 µM (active)	
Cn1c(=O)c2cc(S(=O)(=O)NCCC(=O)NCc3ccccc3Cl)ccc2n(C)c1=O	inactive	
COc1ncc2ncc(=O)n(CCC#N)c2n1	inactive	
C/C(=N\N=C(c1ccccc1)c1ccccc1)c1cccs1	3.55 µM (active)	
CCOC(=O)C[C@@H](C(=O)OCC)[C@@H]1CCCCC1=O		-32.2% [at 11.4 µM] (inactive)
CC(Sc1nc(-c2ccccc2)cc(C(F)(F)F)n1)C(=O)N1CCCCC1 (centres undefined)	10 µM (active)	
COc1ccc(C(=O)Oc2cc(/C=N/NS(=O)(=O)c3ccc(C)cc3)ccc2OC)cc1	1.78 µM (active)	
COc1ccc(-c2noc(N(C)CC(=O)Nc3cccc(C(F)(F)F)c3)n2)cc1	4.47 µM (active)	
COC(=O)[C@H](C)NC(=O)C/C=C\[C@@H](C)[C@H]1C=C[C@H](O)[C@@H](CO)O1		-2.78% [at 11.4 µM] (inactive)
C=C[C@]1(C)C[C@H](OC(=O)CO)[C@]2(C)C3C(=O)CC[C@]3(CC[C@H]2C)[C@H](C)[C@H]1O (some centres undefined)		-15.4% [at 11.4 µM] (inactive)
CCC/C=C(\CCC)C(NS(=O)(=O)c1ccc(C(F)(F)F)cc1)c1ccc(C(=O)OC)cc1 (centres undefined)	2.51 µM (active)	
C[C@H]1NC(=O)NC1=O	inactive	
N#Cc1cccc(-c2ccc3ncnc(N4CCNCC4)c3c2)c1	inactive	
O=C(Nc1cccc(NC(=O)c2ccccc2[N+](=O)[O-])n1)c1ccccc1[N+](=O)[O-]	8.91 µM (active)	

Compound	AC50	activity, negative = inhibition
COc1cccc(/C=N/NC(=O)CO/N=C(\C)c2cccs2)c1OC	12.6 µM (active)	
COc1ccc(-c2ccc(=N)n(CCCC(=O)O)n2)cc1	0.158 µM (active)	
COCCCNC(=O)C1C2C=CC3(CN(Cc4ccc(C)cc4)C(=O)C13)O2 (centres undefined)	inactive	
COc1ccccc1CN1CC[C@@]2(CCCN(C(=O)c3cccn3C)C2)C1	inactive	
CCNc1ncc2nc(-c3ccccc3)c(=O)n(CCc3ccccc3)c2n1	1 µM (active)	
Cn1c(=O)c2c(ncn2CN2CCN(Cn3cnc4c3c(=O)n(C)c(=O)n4C)CC2)n(C)c1=O		-11.6% [at 11.4 µM] (inactive)
COc1ccc(CC(NC(C)=O)C(=O)NC2CCN(C(=O)Nc3ccc(Cl)cc3)CC2)cc1OC (centres undefined)	inactive	
COc1ncc2nc(-c3ccc(F)cc3)c(=O)n(Cc3ccc(F)cc3)c2n1	inactive	
Cc1cc(Cl)ccc1OCCCC(=O)N1CCN(C)CC1	5.62 µM (active)	
Cc1ccc(Cl)c(Nc2ccccc2C(=O)O)c1Cl	inactive	
Cc1cc(C)cc(C(=O)N(NC(=O)Nc2ccc(Cl)cc2)C(C)(C)C)c1	1.58 µM (active)	
CCOC(=O)C1=C(C)C(c2ccccc2OC)NC(=S)N1 (centres undefined)	5.62 µM (active)	
CC[C@H](C)C(=O)O[C@H]1CCC=C2C=C[C@H](C)[C@H](CC[C@@H]3C[C@H](O)CC(=O)O3)[C@H]21	inactive	
CC(C)(C)NC(=O)CN(Cc1cccs1)C(=O)CCC(=O)Nc1nccs1	7.94 µM (active)	
CCOc1ccc(CCNC(=O)CCCN2C(=O)c3ccccc3C2=O)cc1OCC	28.2 µM (active)	
O=C(Nc1ccccc1)C(Cc1ccccc1)NC(=O)C12CC3CC(CC(C3)C1)C2 (centres undefined)	inactive	
COc1ccc(S(N)(=O)=O)cc1C(=O)NCCCN1CCN(c2ccc(C)cc2)CC1	inactive	
COC(=O)c1ccccc1OCC(=O)N1CCN(c2ccc(OC)cc2)CC1	14.1 µM (active)	
CCN(CC)CCC[C@H](C)Nc1c2ccc(Cl)cc2nc2ccc(OC)cc12	inactive	
C[C@]1(C2CCCC2)Cc2cc(OCC(=O)O)c(Cl)c(Cl)c2C1=O	inactive	
Cc1ccc(CNC(=O)C2CC(c3ccccc3[N+](=O)[O-])=NO2)o1 (centres undefined)	7.94 µM (active)	
C1CNCCOCCNCCN1	inactive	

Compound	AC50	activity, negative = inhibition
Nc1c(OCC(=O)O)ccc2cc(S(=O)(=O)O)ccc12		-19.3% [at 11.4 µM] (inactive)
COC(=O)C1=C(C)NC(C)=C([N+](=O)[O-])[C@H]1c1ccccc1C(F)(F)F	0.158 µM (active)	
CCOc1cccc(CNCCNC(=O)c2nonc2N)c1	15.8 µM (active)	
COc1ccc(-n2c(=O)c(-c3cccc(C#N)c3)nc3cnc(N4CCNCC4)nc32)cc1	inactive	
O=C(c1ccco1)N1CCC2(CCN(Cc3ccncc3)CC2)CC1	inactive	
CCNc1ncc2nc(-c3cc(F)cc(F)c3)c(=O)n(Cc3cccs3)c2n1	inactive	
Cc1cnc(CNc2ncnc3ccc(-c4cccc(C#N)c4)cc23)cn1	inactive	
O=C(CCc1ccccc1)NNC(=O)C1CCCCC1	25.1 µM (active)	
Cc1[nH]n(C(C)(C)C)c(=O)c1Sc1ccc(Cl)cc1	3.98 µM (active)	
O=C(CCCNS(=O)(=O)c1cccc2nsnc12)NCCc1ccccc1	6.31 µM (active)	
CC(C)(C)c1ccc(O)c(CN(Cc2c(O)ccc3ccccc23)C2CCCCC2)c1	2 µM (active)	
CC(C)C(=O)NCCn1ccc2ccccc21	6.31 µM (active)	
O=S(=O)(c1ccccc1)N1CCC2(CCCN(Cc3ccncc3)C2)CC1	0.316 µM (active)	
CCOc1ccc2nc(SCc3ccccc3C#N)sc2c1	1.26 µM (active)	
CC(C)CSC[C@@H]1O[C@H](n2cnc3c(N)nccc32)[C@H](O)[C@@H]1O		39.2% [at 11.4 µM] (inactive)
O=C(c1ccco1)N1CCC2(CC1)CCN(c1cccc(-c3ccccc3)c1)CC2	10 µM (active)	
CCNc1ncc2nc(-c3cccc(C#N)c3)c(=O)n(C)c2n1	inactive	
CCOC(=O)c1[nH]c(COC(=O)CCOc2ccccc2OC)c(C(=O)OCC)c1C	4.47 µM (active)	
Cc1ccc(C(=O)O)cc1N1C(=O)c2cccc3cc(Br)cc(c23)C1=O	14.1 µM (active)	
Fc1ccc(Cn2c(SCc3ccc(F)c(F)c3)nnc2C(F)(F)F)cc1	2.24 µM (active)	
